Measurements from PubChem BioAssay (NCATS).
Results filed as inconclusive are left out. Unmarked numbers belong to inactive results. Active and inactive are the calls of the source. The call rests on the fitted dose curve; in most records, active means well fitted inhibition curve with a large enough effect; inconclusive means small, poorly fitted or top-dose-only effect; inactive means flat fitted curve, though single readings scatter. Where a SMILES comes first, the peptide text is derived from it. Bridges are numbered along the chain shown (N, C = ends). [ ]: non-standard residue; d: D form. The star is where a group is joined. X2 = CC[C@H](C)CCCCC(=O)*; Dab = NCC[C@H](N)C(=O)O

Test system: KB-3-1
Test: Cytotoxic Profiling of Annotated Libraries Using Quantitative High-Throughput Screening (AID 1296008); further: nearly all actives have a fitted effect of over 60% in size
Conditions: Five cell lines viability, CellTiter-Glo ATP luminescence, 48-72 h; max response: active compounds read low
Outline: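 Cells exposed to compounds for 48 or 72 hr at 37 degrees Celsius. Viability read as ATP-coupled luminescence with CellTiter-Glo after 10 min at room temperature.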
On the % scale 0 is the no-effect control and ±100 the full control effect; potency means the concentration at half of the fitted maximal effect.

SMILES	max response [%]	Potency
O=C(O)CN(CC(=O)O)CC1=CC2C(=CC1=O)Oc1cc(O)c(CN(CC(=O)O)CC(=O)O)cc1C21OC(=O)c2ccccc21 (configuration not stated)	-3.16	
CC1(C)[C@@H]2CC[C@@]1(C)[C@H](OC(=O)CSC#N)C2	3.19	
C=C[C@]1(C)C[C@@H](OC(=O)CSCCN(CC)CC)[C@]2(C)[C@H](C)CC[C@]3(CCC(=O)[C@H]32)[C@@H](C)[C@@H]1O	-8.95	
C[N+]1(C)[C@@H]2CC(OC(=O)C(O)(c3cccs3)c3cccs3)C[C@H]1[C@@H]1O[C@@H]12 (some centres not stated)	-8.8	
O=C(O)c1cc(O)c2c(c1)[C@H]([C@H]1c3cc(C(=O)O)cc(O)c3C(=O)c3c(O[C@@H]4O[C@H](CO)[C@@H](O)[C@H](O)[C@H]4O)cccc31)c1cccc(O[C@@H]3O[C@H](CO)[C@@H](O)[C@H](O)[C@H]3O)c1C2=O	-13.8	
CO[C@H]1C[C@H](O[C@H]2[C@H](C)[C@@H](O[C@@H]3O[C@H](C)C[C@H](N(C)C)[C@H]3O)[C@@H](C)C[C@]3(CO3)C(=O)[C@H](C)[C@@H](O)[C@@H](C)[C@@H](C)OC(=O)[C@@H]2C)O[C@@H](C)[C@@H]1O	3.86	
OC[C@@H](O)C(O)[C@H](O)CO	2.54	
CN[C@@H]1[C@@H](O[C@H]2O[C@H](CO)[C@@H](N)[C@H](O)[C@H]2O)O[C@H]2C[C@@H](N)[C@@H](O[C@H]3[C@H](O)[C@@H](O)[C@H](N)C[C@@H]3N)O[C@@H]2[C@@H]1O	9.56	
C=C1CC[C@H](O)CC1=C/C=C1\CCC[C@]2(C)[C@@H]([C@H](C)CCCC(C)(C)O)CC[C@@H]12	5.57	
CC[C@H](C)CCCCC(=O)N[C@@H](CCN)C(=O)N[C@H](C(=O)N[C@@H](CCN)C(=O)N[C@H]1CCNC(=O)[C@@H]([C@H](C)O)NC(=O)[C@H](CCN)NC(=O)[C@H](CCN)NC(=O)[C@H](CC(C)C)NC(=O)[C@@H](CC(C)C)NC(=O)[C@H](CCN)NC1=O)[C@@H](C)O (X2-[Dab]T[Dab][Dab][Dab][dL]L[Dab][Dab][dT]; lactam 4-C)	-9.96	
CN(C)CCC(O)(c1ccccc1)c1ccccc1Cl (configuration not stated)	3.32	
CC(O)[C@@H]1NC(=O)[C@H](Cc2ccccc2)NC(=O)[C@H](C(C)O)NC(=O)[C@H](CCCCN)NC(=O)[C@H](Cc2c[nH]c3ccccc23)NC(=O)[C@H](Cc2ccccc2)NC(=O)[C@H](Cc2ccccc2)NC(=O)[C@H](CC(N)=O)NC(=O)[C@H](CCCCN)NC(=O)[C@@H](NC(=O)CNC(=O)[C@H](C)N)CSSC[C@@H](C(=O)O)NC(=O)[C@H](CO)NC1=O (some centres not stated)	-3.89	
C[C@@H]1C/C=C/C=C/C=C/C=C/[C@H](O[C@@H]2O[C@H](C)[C@@H](O)[C@H](N)[C@@H]2O)C[C@@H]2O[C@](O)(C[C@@H](O)C[C@H]3O[C@@H]3/C=C/C(=O)O1)C[C@H](O)[C@H]2C(=O)O	3.94	
CCN1\C(=C/C=C/C=C/c2sc3ccccc3[n+]2CC)Sc2ccccc21		9.2 µM (active)
CC(C)N1CCN(c2ccc(OC[C@H]3CO[C@](Cn4cncn4)(c4ccc(Cl)cc4Cl)O3)cc2)CC1	0.302	
CO[C@@H]1[C@H](OC(=O)/C=C/C=C/C=C/C=C/C(=O)O)CC[C@]2(CO2)[C@H]1[C@@]1(C)O[C@@H]1CC=C(C)C	2	
CC(=O)N[C@@H]([C@@H](O)[C@H](O)[C@H](O)CO)[C@@H](O)CC(=O)C(=O)O	10.5	
CNC(C)CCC=C(C)C (configuration not stated)	-7.11	
NC(Cc1ccccc1)C(=O)O (configuration not stated)	4.99	
NC[C@H]1O[C@H](O[C@H]2[C@H](O)[C@@H](O[C@H]3O[C@H](CO)[C@@H](O)[C@H](N)[C@H]3O)[C@H](N)C[C@@H]2N)[C@H](N)C[C@@H]1O	-4.68	
CN[C@@H]1[C@@H](O)[C@@H](O[C@@H]2[C@@H](O)[C@H](O[C@H]3O[C@H](CN)[C@@H](O)[C@H](O)[C@H]3O)[C@@H](N)C[C@H]2NC(=O)C(O)CN)OC[C@]1(C)O (some centres not stated)	36	
CC[C@H](CC[C@@H](C)[C@H]1CC[C@H]2[C@@H]3CC=C4C[C@@H](O)CC[C@]4(C)[C@H]3CC[C@]12C)C(C)C	-4.33	
